In the library only some 19% were active in any assay of this set; here they are far more common.
ELG1 DNA repair: ELG1-dependent DNA repair inhibition; Potency, µM (top dose mostly 46.1 µM), without a hit: at the highest dose activity change, negative = inhibition, most hits filed as inhibitors; 330,000 tested, 2.3% active; AID 504467; HEK293T ELG1-luciferase reporter, luminescence, 16 h; DNA damage induced by 5-fluorouridine; further: potency means the concentration at half of the fitted maximal effect; nearly all actives have a fitted effect of over 55% in size
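Cells (2,000 per well) received 5-fluorouridine plus test compound or DMSO and were incubated 16 hr at 37 °C, 5% CO2. Luciferase activity was read by luminescence 30 min after ONE-Glo addition; signal suppression marked inhibition of damage-induced ELG1 function.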
HT1080 IDH1KD tx: HT-1080 IDH1 knockdown cell toxicity (counter line); AID 686971; 360,000 tested, 2% active; Potency, µM (series often up to 46.1 µM), for the others: at the top dose activity, negative = toxicity, usual class: cytotoxic; HT-1080 IDH1 knockdown viability, ATP luminescence, 48 h;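 further: potency means the concentration at half of the fitted maximal effect; 0% = DMSO wells and -100% = cell-free medium wells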
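Assay cells: HT-1080 with IDH1 knockdown, 750 per well, RPMI/5% FBS. Exposure: 48 h at 37 °C following 2 h pre-incubation. Read: CellTiter-Glo luminescence; fitted concentration-response, curve class assigned.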
HT1080-NT tox: kills 2HG-producing HT-1080-NT fibrosarcoma cells | HT-1080-NT fibrosarcoma viability, CellTiter-Glo ATP luminescence, 48 h | AID 686970 | Potency, µM (doses to about 46.1 µM), for inactives: top-dose activity, negative = less viability, usual class: cytotoxic | 360,000 tested, 1.6% active;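 further: NT is the 2HG producing partner of a matched IDH1 knockdown line; potency means the concentration at half of the fitted maximal effect; 0% = DMSO-treated cells and -100% = media-only wells without cells; nearly all actives have a fitted effect of over 55% in size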
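HT-1080-NT fibrosarcoma cells (2HG-overproducing), 750 cells/well in RPMI with 5% FBS, dosed after 2 h and incubated 48 h at 37C. CellTiter-Glo luminescence normalized to DMSO and no-cell wells; concentration-response curves fitted and classed.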
IL1B secr inh: blocks inflammasome-driven IL-1 beta release | AID 743279 | 360,000 tested, 4.7% active | THP-1 LPS/ATP IL-1B secretion, AlphaLISA, 16 h; stronger effect = lower value | activity change, % at 57.5 µM; in the data active means activity change below about -50%; inconclusive means mostly about -30% to -49%
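Secreted IL-1B measured by AlphaLISA bead assay after 16 h compound exposure of THP-1 cells; compounds (final up to 57.5 uM) added 1 h before LPS (250 ng/mL) and ATP (1.25 mM) stimulation; lower signal means less secretion.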
DT40 TDP1 CPT: DT40-hTDP1 cell growth loss with CPT. chicken DT40 Tdp1-/-;hTDP1 cells + 20 nM CPT, ATP luminescence, 48 h. Potency, µM (titrated, usually from 46.2 µM), for the others: at the highest dose activity change, negative = growth inhibition, hits mostly inhibitors. 420,000 tested, 12% active. AID 686979; further: potency means the concentration at half of the fitted maximal effect; nearly all actives have a fitted effect of over 55% in size
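Chicken DT40 Tdp1-/- cells complemented with human TDP1, 400 cells/well, exposed to compounds plus 20 nM camptothecin for at least 48 h at 37 C; viability read as ATP content by CellTiter-Glo luminescence.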
TDP1 cell noCPT: qHTS for Inhibitors of human tyrosyl-DNA phosphodiesterase 1 (TDP1): qHTS in cells in absence of CPT; DT40 Tdp1-/- hTDP1 cells, no CPT, ATP luminescence, 48 h; Potency, µM (top dose mostly 46.2 µM), for inactives: top-dose activity change, negative = growth inhibition, actives largely listed as inhibitors; 420,000 tested, 15% active; AID 686978, 2013; further: potency means the concentration at half of the fitted maximal effect; nearly all actives have a fitted effect of over 55% in size
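Chicken DT40 Tdp1-/- cells complemented with human TDP1, screened without camptothecin (DMSO vehicle only), 400 cells/well. Compounds pin-transferred, cells incubated at 37 °C for at least 48 hr. Growth read as ATP-dependent luminescence (CellTiter-Glo, 30 min at RT).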
* hit, by the source's call; u = inconclusive; x = not tested or not shown. Unless noted, the call rests on the fitted dose curve; in most records, active means well fitted curve in the direction sought with a large enough effect; inconclusive means small, poorly fitted or top-dose-only effect, or another doubt; inactive means no such curve, though single readings can be large; an effect the other way counts as inactive or inconclusive. Unless noted, on the % scale 0 is the no-effect control and ±100 the full control effect.

SMILES	ELG1 DNA repair	HT1080 IDH1KD tx	HT1080-NT tox	IL1B secr inh	DT40 TDP1 CPT	TDP1 cell noCPT
COC(=O)C1=C(C)N(CCc2ccccc2)C(=O)C1(NS(=O)(=O)c1ccc(NC(C)=O)cc1)C(F)(F)F (stereo not given)	-24%	6.3µM*	10µM*	-1	-22%	u
CCc1sc(C(=O)Nc2cccnc2)cc1Br	u	-7%	-16%	-22	-28%	-7%
CCN(C(=O)COC(=O)C1CC1)c1c(N)n(Cc2ccccc2)c(=O)[nH]c1=O	12%	0%	-10%	-23	-3%	4%
Clc1ccc(CN2CCCCCC2)cc1	-7%	26%	8%	-1	0%	-3%
CCC(=O)Nc1sc2c(c1C(=O)Nc1ccc(Br)cc1)CCCCC2	x	x	x	x	u	21µM*
CCc1ccc(CN(Cc2ccco2)C(=O)c2cc(-c3ccc(Cl)cc3)on2)cc1	x	x	x	x	u	15µM*
Clc1ccccc1OCCN1CCC(Cc2ccccc2)CC1	-1%	-28%	-4%	u	u	u
c1ccc(-n2nnnc2Oc2cccc3cccnc23)cc1	5%	u	7.9µM*	3	-15%	-6%
COc1cc(C(=O)NC2CCCCCCC2)cc(OC)c1OC	x	7%	19%	41	21%	u
O=[N+]([O-])c1ccc(CN2CCN(Cc3c[nH]c4ccccc34)CC2)cc1	u	u	-30%	-69*	u	u
CC1CCN(c2c([N+](=O)[O-])c(=O)oc3ccccc23)CC1	0%	18%	14%	-14	16µM*	23µM*
CCCCN(C)CCNC(=O)Cn1ncc2c3ccccc3n(CCC)c2c1=O	x	x	x	x	23µM*	u
CCc1ccc(S(=O)(=O)NCc2ccc(C(=O)NCCN(Cc3ccccc3)C(C)C)cc2)cc1	x	16µM*	u	-12	21µM*	13µM*
CCOC(=O)C1=C(c2ccccc2)NC(=O)NC1c1ccsc1 (stereo not given)	1%	2%	0%	22	-1%	-21%
CC1CCCCN1S(=O)(=O)c1ccc(C(=O)Nc2nnc(-c3ccncc3)o2)cc1 (stereo not given)	u	u	u	10	u	u
CN(C)c1nc(C(=O)O)nc(N2CCOCC2)n1	0%	8%	17%	24	-4%	0%
COc1ccc(C#Cc2ccc3c(=O)c4ccccc4n(C)c3c2)cc1	12%	3%	1%	34	u	18µM*
Fc1ccccc1N=C1NN=C(c2ccccc2)CS1	u	u	13µM*	-90*	u	u
O=C1NC(Cc2ccccc2)c2nc3ccc(Cl)cc3c(=O)n2-c2cc3ccccc3cc21 (stereo not given)	x	u	-19%	16	u	7.3µM*
CCNc1ncc2nc(-c3ccc(F)cc3)c(=O)n(Cc3ccc(F)cc3)c2n1	x	x	x	x	-14%	5%
COCCn1c(SCc2nc(N)nc(Nc3ccccc3C)n2)nc2ccccc2c1=O	0%	4%	-18%	-9	u	u
O=C(c1ccc(Cl)cc1Cl)N1CCN(c2ccc(N3CCOCC3)nn2)CC1	u	2%	-2%	13	-27%	u
N#C/C(=C/c1cccc([N+](=O)[O-])c1)C(=O)Nc1ccccc1O	-1%	-2%	-2%	-7	3.7µM*	u
Cc1cc(C)cc(C(=O)NC(CC(N)=O)c2ccc(NCC3CC3)c([N+](=O)[O-])c2)c1 (stereo not given)	u	2%	8%	-10	7%	-15%
CCc1ccccc1N(CC)C(=O)C1CCN(c2ncnc3c2nc2n3CCCCC2)CC1	15µM*	u	-5%	-27	8.2µM*	4.1µM*
SMILES	ELG1 DNA repair	HT1080 IDH1KD tx	HT1080-NT tox	IL1B secr inh	DT40 TDP1 CPT	TDP1 cell noCPT
CC(=C/c1ccccc1)/C=N/NC(=O)c1nnn(-c2nonc2N)c1CN1CCC(C)CC1	u	-2%	0%	-11	u	18µM*
COc1cccc(-c2nnc(NC(=O)CCS(=O)(=O)c3ccc(C)cc3)o2)c1	25%	-2%	2%	u	u	u
COc1cc(CN2C[C@@H](CO)O[C@@H](n3cnc4c(NCCN(C)C)ncnc43)C2)cc(OC)c1OC	x	18%	u	43	-6%	-4%
COC(=O)CCCn1cc(CN2CC(N3CCN(Cc4ccccc4F)CC3)CS2(=O)=O)nn1 (stereo not given)	x	u	13%	18	-3%	-25%
O=C(Nc1ncc(Cc2cccc(Cl)c2Cl)s1)c1ccc([N+](=O)[O-])cc1	-17%	7%	5%	3	13µM*	16µM*
N#C/C(=C\c1ccc(-c2ccc(C(=O)O)cc2)o1)C(=O)Nc1ccc(F)cc1	19%	4%	-2%	-9	u	12µM*
CN(Cc1ccc(Cl)cc1Cl)C(=O)Cc1ccc(S(=O)(=O)N2CCOCC2)s1	x	-13%	-5%	4	u	u
COc1ccccc1C#Cc1ccc2c(=O)c3ccccc3n(C)c2c1	u	25%	25%	24	u	u
COc1ccc(C2c3cc(OC)c(OC)cc3CCN2S(C)(=O)=O)cc1OC (stereo not given)	u	-9%	-2%	38	16µM*	21µM*
C1CCN(CC2CCCCN2)CC1 (stereo not given)	x	4%	1%	4	-12%	12%
CCOc1cc(N2CCOCC2)c(OCC)cc1NC(=O)Cc1ccccc1OC	u	-27%	-25%	-12	16µM*	18µM*
Cc1ccc2cccc(OCC(=O)N3CC(C)CC(C)C3)c2n1 (stereo not given)	13%	6%	15%	19	3%	-29%
CCCCCn1c(=O)[nH]c2cc(C(=O)Nc3ccc(OC)c(OC)c3)ccc2c1=O	x	x	x	x	4%	-14%
CC1CCN(Cc2c(C(=O)N/N=C/c3ccccc3O)nnn2-c2nonc2N)CC1	u	5.2µM*	u	91	8.2µM*	7.3µM*
CC(=O)c1cccc(-c2ccnc3c2CC(C(=O)Nc2cccc(OC(F)(F)F)c2)O3)c1 (stereo not given)	x	16µM*	u	-6	-4%	u
COc1cc2c(cc1OC)C(C)N(C(=O)C1COc3ccccc3O1)CC2 (stereo not given)	23µM*	-26%	-11%	-51*	16µM*	26µM*
